Assay outcomes as filed in PubChem.
In the library only some 3.2% were active in any assay of this set; here they are far more common.
SMARCA2 activ: increases SMARCA2 function in MMTV reporter cells. AID 652017. activation, % at 9.1 µM. 1% of 370,000 active. MG213 cells, MMTV-luciferase reporter, dexamethasone, overnight; in the data active means activation above about 7.8%;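 further: 0% = vehicle wells and 100% = reference activator wells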
dFosB act: activators of mouse delta FosB homodimer | purified delta FosB, TAMRA-CDK5 oligo fluorescence polarization; percent of positive-control signal above neutral wells | 0.99% of 340,000 active | activation, % at 25 µM;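 active means mean activation above about 17%, with every replicate also reaching it, limit read from the data, passing the limit was not always enough; inconclusive means only one of the two conditions met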
DYRK1A inh: inhibitors of rat Dyrk1A kinase. Q63470. ADP-Glo luminescence, NFATc1 peptide. inhibition, % at 12.5 µM. 0.43% of 310,000 active. AID 504441; in the data active means inhibition above about 50%;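 further: plate controls were vehicle with enzyme for no effect and no enzyme for full effect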
esBAF inh: SWI/SNF esBAF complex inhibition; mouse ES cells, Bmi1-luciferase knock-in reporter, 24 h; 100% = twice the neutral-well signal; reporter increase, % at 12.5 µM; 2% of 350,000 active; in the data active means activation above about 40%; inconclusive means no clear call, values can overlap the other calls;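 further: 0% = median of the plate's neutral control wells and 100% = double that signal; a rise in the Bmi1 reporter signal indicates esBAF inhibition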
CDK5 p35 inh: blocks human CDK5/p35 kinase activity. Q00535+Q15078. Recombinant CDK5/p35, ADP-Glo luminescence, 60 min. inhibition, % at 10 µM. 0.01% of 330,000 active. AID 488839;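 active means highest replicate inhibition of at least 50% and at least 75% of replicates reaching 50%; inconclusive means only one of the two criteria met; inactive means both criteria failed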;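 further: plate controls were DMSO neutral control for no effect and GW8510 at 10 µM for full effect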
Rtt109 Vps75: inhibitors of Candida albicans Rtt109/Vps75 histone acetyltransferase | Q5AAJ8 | purified Rtt109/Vps75, ThioGlo CoA-SH fluorescence, 4 h | inhibition, % at 34.9 µM | 0.16% of 330,000 active | AID 540336;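 active means inhibition of at least 50% in every replicate; inconclusive means best replicate reaches 50% inhibition but some replicates fall short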
Target sequence (Q5AAJ8 whole entry, looked up): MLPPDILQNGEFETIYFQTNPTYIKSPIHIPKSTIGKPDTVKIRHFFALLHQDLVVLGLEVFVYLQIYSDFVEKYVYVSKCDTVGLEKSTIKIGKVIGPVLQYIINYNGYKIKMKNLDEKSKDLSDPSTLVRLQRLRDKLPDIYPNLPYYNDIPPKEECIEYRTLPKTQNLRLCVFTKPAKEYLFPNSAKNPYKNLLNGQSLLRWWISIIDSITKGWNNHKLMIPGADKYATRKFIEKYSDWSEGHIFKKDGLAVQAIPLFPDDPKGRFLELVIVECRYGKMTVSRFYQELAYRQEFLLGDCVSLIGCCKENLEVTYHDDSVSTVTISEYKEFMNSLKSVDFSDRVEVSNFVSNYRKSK
* = called active by the depositor.

`C[C@H](CO)N1C[C@H](C)[C@@H](CN(C)C(=O)Cc2ccccc2)OCCCC[C@H](C)Oc2ccc(NS(C)(=O)=O)cc2C1=O` gave esBAF inh -1.
Screening CCC(C)NC(=O)c1ccccc1-c1ccccc1C(=O)NC(C)CC (centres undefined) returned SMARCA2 activ 6, dFosB act -5, DYRK1A inh -1, esBAF inh 2 and CDK5 p35 inh -2.
Cc1cccc(/C=C/c2ccccc2)n1 was read as SMARCA2 activ 1 and esBAF inh 51*.
`COc1ccc(C#Cc2cnc3c(c2)C(=O)N([C@@H](C)CO)C[C@@H](C)[C@@H](CN(C)C(=O)CN(C)C)O3)cc1` gave esBAF inh 6.
COc1ccc(NC(=O)Nc2cccc3c2O[C@H](CN(C)Cc2ccc(Cl)c(Cl)c2)[C@@H](C)CN([C@H](C)CO)C3=O)cc1 was read as esBAF inh -2.
For Fc1ccc(-c2csc(-c3cccnc3)n2)cc1F the results were SMARCA2 activ 3, dFosB act 5, DYRK1A inh 4, esBAF inh 34, CDK5 p35 inh 1 and Rtt109 Vps75 1.
For CC(=O)c1ccc(N2C(=O)C3C(C2=O)C(C(=O)c2ccc(Cl)cc2)N2CCCC32)cc1 (centres undefined) the results were SMARCA2 activ 3.
`CN(C)CC(=O)N[C@@H]1CC[C@@H](CCNC(=O)Nc2ccc(C(F)(F)F)cc2)O[C@H]1CO` gave esBAF inh 12.
`Cc1ccc(/C=N/NC(=O)Cc2cccn2C)cc1` gave SMARCA2 activ 1, dFosB act -8, DYRK1A inh 4, CDK5 p35 inh 0 and Rtt109 Vps75 -1.
`C=CC(=O)Nc1ccc(Nc2nc(NC3CCC(N(C)C)CC3)nc3c2ncn3C(C)C)cc1` (centres undefined) gave dFosB act inconclusive, DYRK1A inh 93*, esBAF inh -85, CDK5 p35 inh 95* and Rtt109 Vps75 10.
Screening C[C@H](NC(=O)[C@@H]1[C@@H](CO)[C@@H]2Cn3c(cccc3=O)[C@@H]2N1Cc1ccncc1)c1ccccc1 returned esBAF inh 0.
Screening COc1ccc(-c2nn(-c3ccccc3)cc2C#N)cc1 returned SMARCA2 activ 5, dFosB act 2, DYRK1A inh 2, esBAF inh 45*, CDK5 p35 inh -1 and Rtt109 Vps75 -4.
For CCOc1ccc(/C=C/C(=O)Nc2cccc(C(C)=O)c2)cc1 the results were SMARCA2 activ 2, dFosB act -3, DYRK1A inh -5, esBAF inh 59*, CDK5 p35 inh 1 and Rtt109 Vps75 16.
Screening Fc1ccc(Nc2nc3ccccc3s2)cc1 returned SMARCA2 activ 2, dFosB act -5, DYRK1A inh -3, esBAF inh 46*, CDK5 p35 inh 0 and Rtt109 Vps75 -14.
Screening COc1ccc(-n2c(SCC(=O)NCc3ccco3)nc3sc4c(c3c2=O)CCN(C)C4)cc1 returned SMARCA2 activ 2, dFosB act -6, DYRK1A inh 5, esBAF inh -6, CDK5 p35 inh 0 and Rtt109 Vps75 -74.
Screening Cc1ccc(OCC(=O)NCc2ccccn2)c(Br)c1 returned SMARCA2 activ 2, dFosB act -1, DYRK1A inh -1, esBAF inh 55*, CDK5 p35 inh -1 and Rtt109 Vps75 4.
Screening Cc1noc(C)c1NC(=O)Nc1ccc2c(c1)C(=O)N([C@H](C)CO)C[C@@H](C)[C@@H](CN(C)S(=O)(=O)c1ccc(F)cc1)OCCCC[C@H](C)O2 returned esBAF inh 4.
COc1ccc2[nH]cc(C(=O)CNc3nc(C)cs3)c2c1 was read as SMARCA2 activ 4, dFosB act 1, DYRK1A inh 28, esBAF inh 70*, CDK5 p35 inh 0 and Rtt109 Vps75 17.
c1csc(-c2ccc3ccccc3n2)c1 was read as SMARCA2 activ 5, dFosB act -10, DYRK1A inh 2, esBAF inh 43*, CDK5 p35 inh 0 and Rtt109 Vps75 2.
O=C(NCC(=O)N1CCC(Cc2ccccc2)CC1)c1ccccc1F was read as SMARCA2 activ 3 and esBAF inh 53*.
`C[C@@H]1CN([C@H](C)CO)C(=O)c2cc(C#Cc3cccnc3)cnc2O[C@@H]1CN(C)Cc1cccnc1` gave esBAF inh 1.
For CCCN=Cc1sc2ccc(OCC)cc2c1O the results were SMARCA2 activ -2, dFosB act 4, DYRK1A inh 6, esBAF inh 77* and CDK5 p35 inh 2.
`O=C(C[C@H]1C[C@H]2c3cc(NC(=O)C4CCC4)ccc3O[C@H]2[C@@H](CO)O1)NCc1cccnc1` gave esBAF inh -3.
`COc1ccc(CNc2ccccc2)cc1Br` gave SMARCA2 activ -2, dFosB act -5, DYRK1A inh -5, esBAF inh -4, CDK5 p35 inh -2 and Rtt109 Vps75 0.
Screening Nc1cc(=O)[nH]c(SCC(=O)Nc2cc(S(=O)(=O)N3CCCCCC3)ccc2Cl)n1 returned SMARCA2 activ -5, dFosB act 37*, DYRK1A inh -1, esBAF inh -5, CDK5 p35 inh -2 and Rtt109 Vps75 -1.
`CN(C)S(=O)(=O)N1CCC(Oc2cccc(C(=O)NC3CCCCCC3)c2)CC1` gave SMARCA2 activ -4, dFosB act -6, DYRK1A inh -5, esBAF inh 0, CDK5 p35 inh 2 and Rtt109 Vps75 3.
Screening C[C@@H]1CCCCO[C@H](CN(C)C(=O)c2ccncc2)[C@H](C)CN([C@H](C)CO)C(=O)c2cc(NC(=O)c3ccncc3)ccc2O1 returned esBAF inh -1.
Screening CCCCOc1ccc(-c2nnc(N)s2)cc1 returned SMARCA2 activ 6, dFosB act -3, DYRK1A inh -5, CDK5 p35 inh 0 and Rtt109 Vps75 -2.
Screening N=C1C(c2nc3ccccc3s2)=C(O)CN1Cc1ccco1 returned SMARCA2 activ 7, dFosB act -5, DYRK1A inh 1, esBAF inh 53*, CDK5 p35 inh -6 and Rtt109 Vps75 1.
`O=C(Nc1ccc(N2CCCC2)cc1)c1ccccc1F` gave SMARCA2 activ 4, dFosB act 26*, DYRK1A inh 1, esBAF inh 42*, CDK5 p35 inh 5 and Rtt109 Vps75 2.
Screening C=CCNC(=O)c1ccccc1NC(=O)Nc1ccccc1 returned SMARCA2 activ 7.8*, dFosB act -6, DYRK1A inh 8, esBAF inh 8, CDK5 p35 inh -1 and Rtt109 Vps75 5.
